We go through 3 molecules from PubChem BioAssay (NCATS).

Records with an inconclusive call do not appear. The source made the active and inactive calls. Unless noted, calls follow the shape of the dose curve; as a rule, active = well fitted curve in the direction sought with a large enough effect; inconclusive = small, poorly fitted or top-dose-only effect, or another doubt; inactive = no such curve, though single readings can be large; an effect the other way counts as inactive or inconclusive.

Assay [1] deals with Lysosomal acid glucosylceramidase (Homo sapiens) (UniProt P04062). Briefly: Glucocerebrosidase-p2 (AID 348; in the data active = potency below about 10 µM; also: potency is read from the fitted curve at half-maximal effect). To be noted: purified GBA, blue fluorogenic substrate, 40 min. The gist of the method:
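Normal human glucocerebrosidase (0.2 nM) with blue fluorogenic substrate (80 uM final) in citrate/phosphate pH 5.9 with 10mM sodium taurocholate, 0.01% tween-20; 40 min RT, NaOH/glycine stop; fluorescence Ex 365/Em 440; AC50 from a titration from 0.6 nM upwards.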

Assay [2] is described as follows: AP1 Signaling Pathway (AID 357; active = well fitted curve in either direction with a large enough effect, not every such curve was filed as active;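 also: ME-180 reporter cells stimulated with EGF at its EC50 level; % is scaled to controls: 0 for no effect and ±100 for the full control effect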). To be noted: ME-180 AP-1-bla reporter, EGF-induced, beta-lactamase ratio, 5 h; at 7.69 µM (top of the series) unless noted. The gist of the method:
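Titration-series screen for positive or negative modulators of EC50 EGF-induced signaling in ME-180 cells carrying an AP-1-driven beta-lactamase reporter. After 5 hours at 37 degrees Celsius, CCF4 460nm/530nm emission ratio gave %Activity; AC50 values derived.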

Assay [3] addresses Cytochrome P450 1A2 (Homo sapiens) (UniProt P05177). Briefly: p450-cyp1a2 (AID 410; calls by dose curve; also: potency is read from the fitted curve at half-maximal effect). To be noted: recombinant CYP1A2, luciferin-ME demethylation, luminescence; series mostly up to 57 µM. The gist of the method: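 20nM CYP1A2, 100uM Luciferin-ME (=Km), 100mM KPO4; cpd 10 min RT; +NADPH regen, 60 min RT; stop/detect 20 min; luminescence. Normalized to furafylline 57 uM = full inhibition.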

The nature of assay [4]: NFAT Signaling Pathway (AID 444; active = well fitted curve in either direction with a large enough effect, not every such curve was filed as active;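 also: carbachol stimulus at about its EC50 of 1 µM final; % is scaled to controls: 0 for no effect and ±100 for the full control effect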). As to conditions: Jurkat NFAT-bla M1, carbachol, beta-lactamase ratio, 5 h; at 7.69 µM (top of the series) unless noted. A digest of the protocol: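 Jurkat cells with NFAT-driven β-lactamase reporter and co-expressed M1 receptor, stimulated with carbachol (final 1 uM, ~EC50), compound titration, 5 h at 37 °C. CCF4 loaded 1 h at RT; 460/530 nm ratio gave %activity and AC50.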

The nature of assay [5]: Stat Signaling Pathway (AID 446; active = well fitted curve in either direction with a large enough effect, not every such curve was filed as active;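 also: ME-180 cervical cancer cells given 40 pM IL-6 alongside compound; SIE-controlled beta-lactamase reporter measured as 460/530 nm FRET emission ratio; % is scaled to controls: 0 for no effect and ±100 for the full control effect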). To be noted: ME-180 SIE beta-lactamase reporter, IL-6 stimulated, 5 h; at 7.69 µM (top of the series) unless noted. A digest of the protocol: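 Overnight-plated ME-180 cells bearing a STAT Inducible Element beta-lactamase reporter; 5 h co-exposure to compound and 40 pM IL-6; values normalized to 300 pM IL-6 and 125 nM JAK inhibitor controls.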

Assay [6] concerns the target Glucocorticoid receptor (Homo sapiens) (UniProt P04150). Briefly: GR-EFC Redistribution (AID 451; calls by dose curve; also: potency is read from the fitted curve at half-maximal effect). As to conditions: CHO-K1 GR-EFC translocation, beta-gal luminescence, 2 h. A digest of the protocol:
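CHO-K1 cells expressing nuclear EA and GR-ED fragments of b-gal; compounds titrated up to 46 uM final, 2 h at 37 C. GR nuclear translocation read as complemented b-gal luminescence after 1 h RT detection.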

Assay [7] deals with Mitogen-activated protein kinase 10 (Mus musculus) (UniProt Q61831). Briefly: JNK3 AlphaScreen Assay (AID 530; active = well fitted curve in either direction with a large enough effect, not every such curve was filed as active;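 also: kinase came from lysate of stimulated human HepG2 cells; signal reports phosphorylation of biotinylated GST-cJun 1-79 at Ser73 with 10 µM ATP; % is scaled to controls: 0 for no effect and ±100 for the full control effect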). To be noted: JNK3 lysate, c-Jun phosphorylation; series mostly up to 57.1 µM. A digest of the protocol: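 HepG2 lysate (IL-1b/TNFa pre-activated) + biotin-GST-cJun 1-79 + anti-pSer73 cJun; cpd titration, 15 min RT; ATP 10 uM start; Tris pH 7.6, MgCl2, DTT, vanadate; beads in EDTA buffer; AlphaScreen.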
(Alpha assays give light when donor and acceptor beads are brought close together.)

Assay [8] has as its target 3',5'-cyclic-AMP phosphodiesterase 4B (Homo sapiens) (UniProt Q07343). Briefly: qHTS Assay for Inhibitors of PDE-IV (AID 607; active = well fitted activation curve with a large enough effect in the main read-out, with a control signal flat, not every such curve was filed as active; also: % of control where 0% means no effect). As to conditions: HEK293 ACTOne CNG channel cells, membrane potential fluorescence; series mostly up to 22.9 µM. The gist of the method: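 Live HEK293 cells with a modified cyclic nucleotide-gated (CNG) channel report intracellular cAMP via membrane-potential dye fluorescence (ex 535/em 590 nm). Endogenous PDE-IV was targeted. Compounds were tested at up to 22.9 uM final; RO 20-1724 100 uM served as control.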
(In general: In qHTS, concentration-response curves come from the screen itself.)

The target of assay [9] is Cytochrome P450 3A4 (Homo sapiens) (UniProt P08684). Briefly: qHTS Assay for Activators of Cytochrome P450 3A4 (AID 885). Also: nearly all actives have a fitted effect of over 65% in size. Also: potency is read from the fitted curve at half-maximal effect. To be noted: recombinant CYP3A4, Luciferin-PPXE luminescence, 60 min; series mostly up to 57.1 µM. A digest of the protocol: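 Using 20nM recombinant human CYP3A4 in potassium phosphate (200mM), substrate Luciferin-PPXE at 25uM, luminescent luciferin detection followed a 60-min RT NADPH reaction; data scaled to 57 uM ketoconazole.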
Chain of Cytochrome P450 3A4 (Homo sapiens) (P08684 whole entry, looked up): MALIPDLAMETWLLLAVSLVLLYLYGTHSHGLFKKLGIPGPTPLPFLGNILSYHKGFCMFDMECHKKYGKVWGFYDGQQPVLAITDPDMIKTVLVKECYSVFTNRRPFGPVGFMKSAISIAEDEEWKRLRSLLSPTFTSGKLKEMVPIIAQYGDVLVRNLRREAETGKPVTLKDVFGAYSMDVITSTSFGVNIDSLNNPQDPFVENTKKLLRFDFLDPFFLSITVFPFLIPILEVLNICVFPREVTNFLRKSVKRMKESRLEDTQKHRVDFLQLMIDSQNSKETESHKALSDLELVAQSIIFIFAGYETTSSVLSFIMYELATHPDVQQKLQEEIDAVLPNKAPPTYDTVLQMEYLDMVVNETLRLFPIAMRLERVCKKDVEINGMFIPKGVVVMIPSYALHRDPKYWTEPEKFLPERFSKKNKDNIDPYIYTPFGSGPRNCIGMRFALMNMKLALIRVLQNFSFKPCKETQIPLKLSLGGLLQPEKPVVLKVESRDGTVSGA

Assay [10] can be described thus: qHTS Assay for Lipid Storage Modulators (AID 1519; calls by dose curve). As to conditions: Drosophila S3 cells, BODIPY lipid droplet/cell ratio, laser cytometry, cells loaded with oleic acid; for activity change, negative = inhibition: at 57.5 µM (top of the series). The gist of the method: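 Cells seeded at 5,000 per well were treated with compounds over a concentration series and loaded with oleic acid (400 uM, as added). Lipid droplet fluorescence (488 nm excitation, 500-530 nm channel) was read by laser-scanning cytometry and normalized to 20 uM Triacsin C.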

In assay [11] the target is Dual specificity protein kinase CLK4 (Homo sapiens) (UniProt Q9HAZ1). Briefly: qHTS Assay for Inhibitors of CDC-like Kinase 4 (Kinase-Glo Assay) (AID 1770). Also: % is scaled to controls: 0 for no effect and ±100 for the full control effect; nearly all actives have a fitted effect of over 65% in size. As to conditions: recombinant Clk4, Kinase-Glo ATP depletion luminescence; series mostly up to 66.7 µM. The gist of the method:
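Clk4 25 nM, RS peptide 100 uM, ATP 1 uM, pH 7.5 Tris, 10 mM MgCl2, 2.5 mM DTT; 4.5 h RT; ATP depletion read by Kinase-Glo luminescence.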

The target is the same in assay [12]. Briefly: qHTS Assay for Inhibitors of CDC-like Kinase 4 (ADP-Glo Assay) (AID 1771). Also: % is scaled to controls: 0 for no effect and ±100 for the full control effect; nearly all actives have a fitted effect of over 70% in size. To be noted: recombinant CLK4, ADP-Glo luminescence; series mostly up to 80 µM. The gist of the method:
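25 nM Clk4, 100 uM RS peptide, 1 uM ATP (final); 2 mM MgCl2, 0.5 mM EGTA, 2.5 mM DTT, 0.01% Triton X-100; 1 hr RT. ADP-Glo readout: ATP depletion 45 min, conversion/luciferase 30 min, luminescence.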

The target is the same in assay [13]. Briefly: qHTS Assay for Inhibitors of CDC-like Kinase 4 (ADP-FP Assay) (AID 1795).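 Also: recombinant human CLK4 phosphorylating RS repeat peptide at 1 µM ATP; % is scaled to controls: 0 for no effect and ±100 for the full control effect; nearly all actives have a fitted effect of over 60% in size.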 As to conditions: Transcreener ADP fluorescence polarization; series mostly up to 50 µM. The gist of the method:
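Kinase activity was followed as ADP output, converted from fluorescence polarization with a calibration curve. Reactions ran one hour at low ATP (1 uM) with RS peptide substrate.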

Assay [14] deals with Ubiquitin carboxyl-terminal hydrolase 1 (Homo sapiens) (UniProt O94782). Briefly: Inhibitors of USP1/UAF1: Pilot qHTS (AID 504865).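 Also: rhodamine fluorescence freed from ubiquitin-rhodamine substrate followed over time; top concentration of the series differs between compounds; % is scaled to controls: 0 for no effect and ±100 for the full control effect; nearly all actives have a fitted effect of over 35% in size.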 As to conditions: purified USP1/UAF1, Ub-rhodamine cleavage fluorescence; series mostly up to 54.9 µM. A digest of the protocol: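 Enzyme-free wells gave the negative control, while test wells held 1nM USP1/UAF1 preincubated with compound for 15 min at room temperature. Ub-Rho at 150nM final started the reaction, and fluorescence at 480/540 nm was recorded kinetically.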
Chain of Ubiquitin carboxyl-terminal hydrolase 1 (Homo sapiens) (O94782 whole entry, looked up): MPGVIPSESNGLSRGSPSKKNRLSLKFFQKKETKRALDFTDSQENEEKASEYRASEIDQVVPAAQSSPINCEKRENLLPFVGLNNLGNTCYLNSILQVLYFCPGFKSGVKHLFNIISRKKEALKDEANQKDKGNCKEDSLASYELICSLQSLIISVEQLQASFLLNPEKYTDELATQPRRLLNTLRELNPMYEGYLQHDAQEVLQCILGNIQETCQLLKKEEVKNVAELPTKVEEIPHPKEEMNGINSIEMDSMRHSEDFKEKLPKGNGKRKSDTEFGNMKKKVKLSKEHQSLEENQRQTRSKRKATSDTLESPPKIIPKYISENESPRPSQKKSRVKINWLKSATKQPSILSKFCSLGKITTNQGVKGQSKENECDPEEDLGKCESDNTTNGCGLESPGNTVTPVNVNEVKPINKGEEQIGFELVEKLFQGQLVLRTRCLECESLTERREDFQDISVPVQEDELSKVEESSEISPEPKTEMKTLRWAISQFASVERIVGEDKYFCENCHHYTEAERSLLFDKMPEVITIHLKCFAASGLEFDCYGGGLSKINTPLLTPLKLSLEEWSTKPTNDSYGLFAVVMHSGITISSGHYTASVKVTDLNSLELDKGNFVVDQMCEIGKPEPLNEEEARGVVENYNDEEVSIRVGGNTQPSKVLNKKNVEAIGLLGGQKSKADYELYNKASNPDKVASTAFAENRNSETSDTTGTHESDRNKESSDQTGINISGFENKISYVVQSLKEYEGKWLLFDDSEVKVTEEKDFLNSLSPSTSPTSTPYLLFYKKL

Assay [15] can be described thus: Primary qHTS for small molecule stabilizers of the endoplasmic reticulum resident proteome: Secreted ER Calcium Modulated Protein (SERCaMP) assay (AID 1508630). Also: % is scaled to controls: 0 for no effect and ±100 for the full control effect. As to conditions: SH-SY5Y GLuc-SERCaMP (Gaussia luciferase released on ER calcium loss) secretion, thapsigargin, luminescence; series mostly up to 38.4 µM. The gist of the method: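 The SH-SY5Y reporter protocol was run at 3 concentrations up to 38.3 uM (primary) or 11 concentrations (follow-up): 16 h compound, 100 nM thapsigargin for 4 h, then extracellular luciferase luminescence.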

Assay [16] has as its target Glucocorticoid receptor (Homo sapiens) (UniProt P04150). Briefly: GR-GFP Redistribution (AID 450;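 active = compounds whose dose series gives a full or clear partial fitted curve of increased nuclear translocation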; also: potency is read from the fitted curve at half-maximal effect). To be noted: U2OS GR-GFP nuclear translocation, laser cytometry, 2 h.
Assay [17] deals with Cytochrome P450 3A4 (Homo sapiens) (UniProt P08684). Briefly: qHTS Assay for Inhibitors and Substrates of Cytochrome P450 3A4 (AID 884). Also: % is scaled to controls: 0 for no effect and ±100 for the full control effect; nearly all actives have a fitted effect of over 50% in size. To be noted: recombinant CYP3A4, Luciferin-PPXE luminescence; series mostly up to 57.1 µM. A digest of the protocol:
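Luminescent readout of luciferin produced by CYP3A4 (20 nM) dealkylation of Luciferin-PPXE, 25 uM (its KM). NADPH-driven reaction ran 60 min at RT after 10 min compound preincubation; data scaled to 57 uM ketoconazole as 100% inhibition.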

The nature of assay [18]: qHTS Assay for Identification of Small Molecule Agonists for Hypoxia Response Element Signaling Pathway (AID 914; active = well fitted activation curve with a large enough effect in the signal ratio, with a control signal flat, not every such curve was filed as active; the % refers to the signal ratio; also: % of control where 0% means no effect). As to conditions: ME-180 (cervical carcinoma) HRE-bla reporter, beta-lactamase ratio, CoCl2, 17 h; activation: stronger effect = higher value. A digest of the protocol:
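HRE-bla ME-180 cells with beta-lactamase reporter under hypoxia response element, compounds with EC50 CoCl2 for 17 hours at 37 C. CCF4 substrate, 460nm/530nm emission ratio gave %Activity; AC50 from titration series.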

Setting [19] is: measured here: cell count channel max response.
[20] abbreviates: measured here: lipid channel max response.

Chain of 3',5'-cyclic-AMP phosphodiesterase 4B (Homo sapiens) (Q07343 whole entry, looked up): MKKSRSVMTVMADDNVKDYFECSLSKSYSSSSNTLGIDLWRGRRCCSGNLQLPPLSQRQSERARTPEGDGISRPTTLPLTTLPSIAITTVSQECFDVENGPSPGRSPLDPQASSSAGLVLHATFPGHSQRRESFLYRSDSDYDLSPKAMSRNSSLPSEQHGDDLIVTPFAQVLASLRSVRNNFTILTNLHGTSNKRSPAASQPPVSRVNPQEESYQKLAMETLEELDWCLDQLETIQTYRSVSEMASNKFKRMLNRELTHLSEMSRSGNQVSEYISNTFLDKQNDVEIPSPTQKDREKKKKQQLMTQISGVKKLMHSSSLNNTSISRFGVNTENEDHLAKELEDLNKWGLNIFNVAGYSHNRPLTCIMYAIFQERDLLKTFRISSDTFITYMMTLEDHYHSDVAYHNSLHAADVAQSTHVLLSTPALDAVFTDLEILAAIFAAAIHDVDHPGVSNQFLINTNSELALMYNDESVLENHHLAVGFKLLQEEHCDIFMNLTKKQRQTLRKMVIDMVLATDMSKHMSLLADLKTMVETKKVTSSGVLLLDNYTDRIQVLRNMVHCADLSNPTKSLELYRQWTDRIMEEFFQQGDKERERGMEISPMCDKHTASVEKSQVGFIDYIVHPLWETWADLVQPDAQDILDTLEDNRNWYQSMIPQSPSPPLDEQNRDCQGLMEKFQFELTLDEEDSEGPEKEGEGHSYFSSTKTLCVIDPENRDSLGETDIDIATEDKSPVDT
Chain of Glucocorticoid receptor (Homo sapiens) (P04150 whole entry, looked up, the tested form may be a part): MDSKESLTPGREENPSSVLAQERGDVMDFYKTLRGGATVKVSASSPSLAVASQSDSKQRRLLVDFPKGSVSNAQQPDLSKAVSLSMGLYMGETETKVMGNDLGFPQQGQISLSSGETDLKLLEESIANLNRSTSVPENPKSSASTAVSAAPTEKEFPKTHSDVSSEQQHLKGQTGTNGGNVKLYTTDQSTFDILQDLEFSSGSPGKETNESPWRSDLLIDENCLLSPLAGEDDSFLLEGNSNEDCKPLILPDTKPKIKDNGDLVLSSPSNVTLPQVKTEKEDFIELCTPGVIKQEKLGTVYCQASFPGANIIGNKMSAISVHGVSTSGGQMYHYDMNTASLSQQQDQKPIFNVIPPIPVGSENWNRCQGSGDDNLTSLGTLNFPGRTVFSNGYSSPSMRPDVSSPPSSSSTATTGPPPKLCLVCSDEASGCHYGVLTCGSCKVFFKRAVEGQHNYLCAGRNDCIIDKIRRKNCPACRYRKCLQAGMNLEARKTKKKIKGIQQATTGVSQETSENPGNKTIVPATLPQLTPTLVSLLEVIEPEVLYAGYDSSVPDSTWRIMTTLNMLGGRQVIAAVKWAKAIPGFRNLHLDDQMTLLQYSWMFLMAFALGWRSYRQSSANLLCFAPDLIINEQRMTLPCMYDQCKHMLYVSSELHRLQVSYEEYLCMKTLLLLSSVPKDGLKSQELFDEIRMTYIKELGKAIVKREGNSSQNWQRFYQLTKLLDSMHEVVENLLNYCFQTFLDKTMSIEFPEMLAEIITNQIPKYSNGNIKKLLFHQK
Chain of Dual specificity protein kinase CLK4 (Homo sapiens) (Q9HAZ1 whole entry, looked up): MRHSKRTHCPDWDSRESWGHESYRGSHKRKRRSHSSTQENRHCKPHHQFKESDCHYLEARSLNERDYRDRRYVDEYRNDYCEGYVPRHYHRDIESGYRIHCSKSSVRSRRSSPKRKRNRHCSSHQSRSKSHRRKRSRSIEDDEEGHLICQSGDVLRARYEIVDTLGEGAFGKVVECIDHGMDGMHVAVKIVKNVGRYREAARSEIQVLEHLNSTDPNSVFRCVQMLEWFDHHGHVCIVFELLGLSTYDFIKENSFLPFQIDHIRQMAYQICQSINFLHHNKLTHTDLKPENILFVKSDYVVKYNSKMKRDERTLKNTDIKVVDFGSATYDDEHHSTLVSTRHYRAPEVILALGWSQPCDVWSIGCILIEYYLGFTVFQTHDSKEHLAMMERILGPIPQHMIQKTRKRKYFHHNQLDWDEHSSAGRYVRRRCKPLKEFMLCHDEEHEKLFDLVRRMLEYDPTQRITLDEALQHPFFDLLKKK
Chain of Lysosomal acid glucosylceramidase (Homo sapiens) (P04062 whole entry, looked up): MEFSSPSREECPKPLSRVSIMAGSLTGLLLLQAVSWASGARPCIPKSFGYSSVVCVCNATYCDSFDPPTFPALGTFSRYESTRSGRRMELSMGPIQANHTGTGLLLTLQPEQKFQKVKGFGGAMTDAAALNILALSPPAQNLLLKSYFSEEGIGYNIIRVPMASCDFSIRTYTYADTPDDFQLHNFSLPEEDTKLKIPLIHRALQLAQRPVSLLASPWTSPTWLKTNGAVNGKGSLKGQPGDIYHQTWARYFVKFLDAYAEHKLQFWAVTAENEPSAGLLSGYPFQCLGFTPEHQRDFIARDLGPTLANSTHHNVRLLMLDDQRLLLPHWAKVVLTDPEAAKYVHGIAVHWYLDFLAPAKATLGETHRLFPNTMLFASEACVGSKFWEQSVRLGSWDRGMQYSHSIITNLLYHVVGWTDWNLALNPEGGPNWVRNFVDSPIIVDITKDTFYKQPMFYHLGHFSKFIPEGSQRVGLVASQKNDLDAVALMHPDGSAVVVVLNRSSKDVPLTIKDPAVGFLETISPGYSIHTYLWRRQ
Chain of Cytochrome P450 1A2 (Homo sapiens) (P05177 whole entry, looked up): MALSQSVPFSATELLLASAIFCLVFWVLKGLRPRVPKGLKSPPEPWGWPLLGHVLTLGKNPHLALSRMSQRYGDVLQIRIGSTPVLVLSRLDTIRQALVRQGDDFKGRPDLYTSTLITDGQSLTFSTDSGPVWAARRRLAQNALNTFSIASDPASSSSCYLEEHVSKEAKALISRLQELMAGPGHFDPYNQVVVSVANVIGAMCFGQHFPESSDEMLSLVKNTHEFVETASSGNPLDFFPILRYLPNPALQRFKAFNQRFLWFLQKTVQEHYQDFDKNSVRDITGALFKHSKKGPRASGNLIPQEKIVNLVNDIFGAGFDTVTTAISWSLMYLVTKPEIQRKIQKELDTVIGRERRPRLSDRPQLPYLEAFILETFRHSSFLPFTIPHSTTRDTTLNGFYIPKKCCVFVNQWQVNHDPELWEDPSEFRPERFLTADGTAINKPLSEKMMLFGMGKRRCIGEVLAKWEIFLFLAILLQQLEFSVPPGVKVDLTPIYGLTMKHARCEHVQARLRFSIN

`CN(Cc1ccco1)c1ncncc1-c1ccoc1`: the Potency in [1] was > 11.4 µM (inactive); in assay [3], 15.8 µM (active); in assay [6], > 46 µM (inactive). For the same molecule, the activity change, negative = inhibition was -12.2% (inactive) in assay [2], -18.1% (inactive) in [4] and 6.13% (inactive) in [10]. Also, the activity, negative = inhibition in assay [5] was -2% (inactive). Further, in assay [7], the molecule was classed as inactive. The Potency result in assay [8], in assay [9], in assay [11], in assay [12], in assay [13] and in assay [14] was “inactive” each time. Also, the Potency result in assay [15] is “inactive”. The max response in assay [10] (setting [19]) turned out to be 22.8%; in assay [10] (setting [20]) it was 28.4%.
On to `COCCn1c(=O)c(-c2cc(F)cc(F)c2)nc2cnc(N3CCOCC3)nc21`, for which the Potency in [1] was > 11.4 µM (inactive); in [3], 12.6 µM (active); in assay [16], > 9.22 µM (inactive); in [6], > 46 µM (inactive). For the same molecule, the activity change, negative = inhibition is 11.2% (inactive) in assay [2], 18.8% (inactive) in assay [4] and 6.45% (inactive) in assay [10]. The molecule was classed as inactive in assay [7]. The Potency result in assay [8], in [11], in assay [12], in [13], in assay [14] and in assay [15] was “inactive” each time. The max response in assay [10] (setting [19]) was 22.1%; in assay [10] (setting [20]), 26.7%.
With `CNc1cc(-c2ccccc2C(F)(F)F)ncn1`, the Potency in assay [1] was > 11.4 µM (inactive); in assay [3] it was 15.8 µM (active); in assay [16], > 46 µM (inactive); in [6] it was > 46 µM (inactive); in assay [9] it was 15.8 µM (active). Also, the activity change, negative = inhibition in [2] was 4.62% (inactive); in assay [4] it was 1.13% (inactive); in assay [10], 1.87% (inactive). In addition, the activity, negative = inhibition in [5] was 7.97% (inactive). For the same molecule, the molecule was called inactive in assay [7]. The Potency entry in assay [8], in assay [17], in [11], in [12], in [13] and in assay [15] was “inactive” in each case. The activation in assay [18] is 17.1% (inactive). Further, the max response in [10] (setting [19]) worked out at 21.4%; in assay [10] (setting [20]), 21.2%.
